# The sample as a whole holds a higher share of hits than the screen did.
# ST2 IL33 inh – inhibitors of human ST2 (IL1RL1) binding to IL-33; 78,000 compounds, 2.3% hits; inhibition, % for hits at 17 µM; AlphaLISA ST2-Fc/biotin-IL-33 interaction, 1 h; Q01638; in the data active = inhibition above about 30%
# Target sequence (Q01638 whole entry, looked up): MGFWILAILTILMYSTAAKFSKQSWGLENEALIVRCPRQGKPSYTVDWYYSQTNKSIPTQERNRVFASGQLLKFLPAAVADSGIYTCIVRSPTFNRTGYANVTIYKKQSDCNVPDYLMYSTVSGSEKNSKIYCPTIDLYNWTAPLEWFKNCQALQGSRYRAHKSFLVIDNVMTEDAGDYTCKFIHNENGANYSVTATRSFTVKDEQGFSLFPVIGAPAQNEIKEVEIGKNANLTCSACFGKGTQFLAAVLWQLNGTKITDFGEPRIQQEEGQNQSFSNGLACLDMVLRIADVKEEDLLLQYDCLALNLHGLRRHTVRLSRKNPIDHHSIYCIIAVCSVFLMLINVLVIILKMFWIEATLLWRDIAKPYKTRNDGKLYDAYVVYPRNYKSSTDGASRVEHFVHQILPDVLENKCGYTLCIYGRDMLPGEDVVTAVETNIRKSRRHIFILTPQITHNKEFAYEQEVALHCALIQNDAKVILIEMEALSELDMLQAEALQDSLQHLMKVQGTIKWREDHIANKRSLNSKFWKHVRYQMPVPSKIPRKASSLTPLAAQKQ
# * marks the source's active call; other numbers are inactive results; i = inactive; ! = not confirmed by another sample.
SMILES,ST2 IL33 inh
O=C(Nc1ccccc1)N[C@H]1C[C@H]2C(=O)NC[C@@H](CCC(=O)N3CCN(c4ccccn4)CC3)N2C1,i
COc1cc(/C=C2\C(=O)N(c3ccc(Cl)c(C(=O)O)c3)N=C2C)cc(Br)c1O,75%*
Cc1ccc(N=C2C(=O)N(CN3CCOCC3)c3ccccc32)cc1,i
CC1=NN(c2ccc(C(=O)O)cc2)C(=O)/C1=C\c1ccc(Br)cc1,i
CC1=NN(c2ccc(F)cc2)C(=O)/C1=C/c1ccc(N(C)C)cc1,i
CN(C)c1ccc(C2SCCN2C(=O)c2ccc([N+](=O)[O-])cc2)cc1 (stereo not given),30%*
C=CCOc1ccc(/C=C2\SC(=O)N(CC(=O)N3CCOCC3)C2=O)cc1OC,40%*
CCC(C)NC(=O)CSc1nc2c(sc3ccccc32)c(=O)n1CCCN1CCOCC1 (stereo not given),i
CCc1c(C)c(C#N)c2nc3ccccc3n2c1N1CCOCC1,i
CC(C(=O)N1CCc2onc(-c3cccc(F)c3)c2C1)n1ccnc1 (stereo not given),i
COc1ccccc1C(=O)Nc1cccc(-c2nc3ncccc3o2)c1,i
CCC1Oc2ccccc2N(CC(=O)NCCCN(CC)CC)C1=O (stereo not given),i
Cc1ccc([C@@H]2Nc3c(F)cccc3[C@@H]3C=CC[C@@H]32)cc1,i
O=c1c(NS(=O)(=O)c2cccc(F)c2)ccc2n1C[C@H]1C[C@@H]2CN(S(=O)(=O)c2cccs2)C1,44%*
CCCOc1ccc(C(=O)N2CCOCC2)cc1OC,i
C[C@@]12CC[C@@H](C[C@@H]1N)C2,41%*
Cc1cccc(-n2ncc3c(Nc4ccc(F)cc4F)ncnc32)c1,i
CC1=NN(c2ccccc2)C(=O)C1C(c1ccccc1Cl)C(C#N)C#N (stereo not given),i
COc1ccc(NC(=O)CSc2ncccn2)cc1,i
Cc1ccc(Nc2cc(C)nc(Nc3ccc(NC(=O)c4ccc(C(C)(C)C)cc4)cc3)n2)cc1,i
CCOc1ccc(-c2csc(=Nc3ccccc3)n2CCN2CCOCC2)cc1,i
O=C(CCCCCN1C(=O)c2ccccc2C1=O)Nc1cccc(C(F)(F)F)c1,i
O=[N+]([O-])c1cc2c(cc1C=Nc1ccc(I)cc1)OCO2,i
O=C(Cn1nc(-c2ccccc2)ccc1=O)NCCN1CCC(Cc2ccccc2)CC1,i
CCOC(=O)C1CCN(c2ncnc(N)c2[N+](=O)[O-])CC1,i
SMILES,ST2 IL33 inh
CCOc1ccccc1NS(=O)(=O)c1cc(C)ccc1OC,i
O=C(Nc1cccc(S(=O)(=O)c2cccc(NC(=O)c3ccco3)c2)c1)c1ccco1,i
Cn1cc(C(c2ccc([N+](=O)[O-])o2)c2cn(C)c3ccccc23)c2ccccc21,41%*
O=C(CCCn1c(=O)c2sccc2n(Cc2ccc(F)cc2)c1=O)NCc1ccco1,30%*!
Cc1c(C(=O)NC(C)C)oc2ccc(S(=O)(=O)N3CCC4(CC3)OCCO4)cc12,i
O=C(O)c1ccc(Cl)c(S(=O)(=O)N2CCOCC2)c1,i
CCN(CC)c1ccc(C=C2C(=O)OC(C)(C(C)(C)C)OC2=O)cc1 (stereo not given),43%*
COc1cccc(NC2(c3nnnn3-c3ccc(C)cc3)CCCC2)c1,i
O=C(O)c1cccc(NC(=O)c2cccc(Br)c2)c1,i
O=C1NC(=O)N(c2cccc(F)c2)C(=O)/C1=C/c1cccn1-c1ccccc1,i
CCOC(=O)C(C)(C)Sc1nc2c(c(=O)n1-c1ccc(Br)cc1)SCC2,i
CCOCCCNC(=O)C1c2c(n(C)c3ccccc23)SCC(=O)N1c1ccc(Cl)cc1 (stereo not given),i
O=C(O)CN1C(=O)C2(OCCCO2)c2ccccc21,i
COc1c(-c2ccc(O)c(O)c2)oc2cc(O)cc(O)c2c1=O,i
CSc1ncccc1C(=O)N(C)Cc1nc(C)no1,i
CCNC(=O)NC[C@@H]1C=C(C)[C@H](CC(=O)OCC)C[C@H]1C(C)C,i
C=CCN1C(=O)/C(=c2/sc3nc4ccccc4n3c2=O)c2ccccc21,31%*
COc1cc(C2C3=C(CCCC3=O)OC3=C2C(=O)CCC3)ccc1OCc1ccc(C(=O)O)cc1,i
Cc1ccc(-c2noc(CCC(=O)Nc3ccc(C)cn3)n2)cc1,i
COc1ccc(NC(=O)COc2ccccc2)c([N+](=O)[O-])c1,i
CC(C)C12CN3CC(C(C)C)(CN(C1)C3c1cccc(Br)c1)C2=O (stereo not given),i
COc1ccc(C=C2c3cc([N+](=O)[O-])cc([N+](=O)[O-])c3-c3c2cc([N+](=O)[O-])cc3[N+](=O)[O-])cc1,51%*
CN(C)C(=O)c1ccc2c(c1)N(CC(=O)NCc1ccccc1)C(=O)C1CCCCN21 (stereo not given),i
CN1C[C@@H](NS(=O)(=O)c2ccc(Cl)cc2)C[C@H]1c1nc(-c2ccccc2)no1,i
COc1ccccc1Cn1c(CNS(=O)(=O)c2ccc(CC(C)C)cc2)nc2cccnc21,i
SMILES,ST2 IL33 inh
CCOC(=O)c1cccc(NC(=O)N2CCN(Cc3nc4cccnc4n3-c3cccc(F)c3)CC2)c1,i
CCCN(C(=O)Cc1c(C(=O)O)[nH]c2ccccc12)c1cccc(Cl)c1,i
CCOc1ccccc1NC(=O)c1cc(-c2cccs2)nc2ccccc12,i
Cc1cc(C(F)(F)F)c(C#N)c(SCC(N)=O)n1,i
O=C1C(=Cc2ccc(-c3ccc(Cl)c([N+](=O)[O-])c3)o2)C(=O)c2ccccc21,i
COC(=O)C1=C(NC(=O)c2ccccc2Br)CCS1,31%*
CCCCOC(=O)CSC1=C(C#N)C(c2ccc(C)o2)CC(=O)N1 (stereo not given),i
CN(C)/C=C/C=C/C=C1\CCC/C(=C\C=C\N(C)C)C1=O,63%*
Cc1ccc(-c2cc(C(=O)O)c3cc4c(C(=O)O)cc(-c5ccc(C)o5)nc4cc3n2)o1,91%*
COc1ccc(Cl)cc1S(=O)(=O)N1CCCC(C)C1 (stereo not given),i
O=C1CC2(CCCCC2)Oc2ccc(O)cc21,i
CCCCN(C)CCCNC(=O)Cn1c(=O)sc2ccccc21,i
Cc1ccc(-n2c(/C=C/N(C)C)c([N+](=O)[O-])c3ccc(O)c(CN(C)C)c32)cc1,i
Cc1ccc(N2C(=O)C(N3C(=O)c4ccccc4C3=O)C2c2ccc(Br)s2)cc1 (stereo not given),i
CCCn1c(CCNC(=O)c2cccs2)nc2ccccc21,i
COc1ccc(/C=C(/NC(=O)c2ccco2)C(=O)Nc2ccc(OC)cc2)cc1,i
O=C(CSc1ncn[nH]1)c1ccc(Br)cc1,i
COc1cccc(-c2nc(CN3CCCC3c3nccs3)c(C)o2)c1OC (stereo not given),i
O=C(C1CC1)N1CCc2cc(S(=O)(=O)NCc3ccc4c(c3)OCO4)ccc21,36%*

# Screening results deposited in PubChem by Paczesny and Yang Labs, IUPUI and University of Michigan.
